# Data reported in PubChem BioAssay (EPA / NIEHS).
# Results filed as inconclusive are left out. Calls of active or inactive are those of the source. How the source made its calls: active means hit-call score of the fitted dose curve at least 0.9, where 1 is the maximum; inconclusive means response in the unintended direction; inactive means score below 0.9.
# Columns and labels:
# [1] = molecular target: human Serotonin, 5-Hydroxytryptamine Receptor 6 (5HT6), HTR6 (gene 3362) (UniProt P50406); assay: NVS_GPCR_h5HT6: NovaScreen (NVS) G Protein-Coupled Receptor Assay for human Serotonin, 5-Hydroxytryptamine Receptor 6 (5HT6) (AID 2283253)
# Chain of human Serotonin, 5-Hydroxytryptamine Receptor 6 (5HT6), HTR6 (gene 3362) (P50406 whole entry, looked up): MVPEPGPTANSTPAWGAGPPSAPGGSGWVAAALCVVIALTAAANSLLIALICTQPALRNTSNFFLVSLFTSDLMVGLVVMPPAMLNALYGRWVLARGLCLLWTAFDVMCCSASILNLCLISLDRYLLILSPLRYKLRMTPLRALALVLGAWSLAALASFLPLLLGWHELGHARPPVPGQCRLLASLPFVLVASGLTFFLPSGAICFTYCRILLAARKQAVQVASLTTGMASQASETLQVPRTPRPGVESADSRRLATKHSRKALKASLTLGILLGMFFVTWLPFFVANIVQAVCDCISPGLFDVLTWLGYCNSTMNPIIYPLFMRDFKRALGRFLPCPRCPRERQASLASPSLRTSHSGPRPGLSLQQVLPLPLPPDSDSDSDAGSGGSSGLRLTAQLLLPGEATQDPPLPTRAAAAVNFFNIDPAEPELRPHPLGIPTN
# Outline: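 Radioligand binding to 5HT6 in HEK293-derived membranes, cell-free, 1 h after dosing; bound ligand measured by filter-based scintillation counting. Primary screen in duplicate at 25 uM; actives retested in concentration series.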
# [2] = molecular target: guinea pig Opioid, Kappa 1 Receptor (OpiateK), OPRK1 (gene 100135587) (UniProt P41144); assay: NVS_GPCR_gOpiateK: NovaScreen (NVS) G Protein-Coupled Receptor Assay for guinea pig Opioid, Kappa 1 Receptor (OpiateK) (AID 2283252);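 further: radioligand displacement from kappa opioid receptor in guinea pig cerebellar membranes; active means reduced radioligand binding relative to DMSO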
# Chain of guinea pig Opioid, Kappa 1 Receptor (OpiateK), OPRK1 (gene 100135587) (P41144 whole entry, looked up): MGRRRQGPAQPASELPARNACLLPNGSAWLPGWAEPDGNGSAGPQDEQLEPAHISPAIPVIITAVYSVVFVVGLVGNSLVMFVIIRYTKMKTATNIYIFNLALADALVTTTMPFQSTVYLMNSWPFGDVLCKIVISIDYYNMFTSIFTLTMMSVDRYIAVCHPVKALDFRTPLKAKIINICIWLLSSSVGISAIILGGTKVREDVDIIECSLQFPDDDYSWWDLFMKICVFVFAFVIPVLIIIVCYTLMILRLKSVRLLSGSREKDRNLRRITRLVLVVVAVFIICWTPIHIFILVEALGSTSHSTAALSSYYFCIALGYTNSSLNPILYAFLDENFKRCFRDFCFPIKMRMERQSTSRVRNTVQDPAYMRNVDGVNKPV
# Outline: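 Guinea pig cerebellar membranes were incubated with a radioligand for 2 h after compound addition; bound radioactivity was read by filter-based scintillation counting. Loss of specific binding relative to DMSO baseline defined activity; primary screen at 25 uM in duplicate.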
# [3] = molecular target: human Serotonin, 5-Hydroxytryptamine Receptor 5A (5HT5A), HTR5A (gene 3361) (UniProt P47898); assay: NVS_GPCR_h5HT5A: NovaScreen (NVS) G Protein-Coupled Receptor Assay for human Serotonin, 5-Hydroxytryptamine Receptor 5A (5HT5A) (AID 2283251)
# Chain of human Serotonin, 5-Hydroxytryptamine Receptor 5A (5HT5A), HTR5A (gene 3361) (P47898 whole entry, looked up): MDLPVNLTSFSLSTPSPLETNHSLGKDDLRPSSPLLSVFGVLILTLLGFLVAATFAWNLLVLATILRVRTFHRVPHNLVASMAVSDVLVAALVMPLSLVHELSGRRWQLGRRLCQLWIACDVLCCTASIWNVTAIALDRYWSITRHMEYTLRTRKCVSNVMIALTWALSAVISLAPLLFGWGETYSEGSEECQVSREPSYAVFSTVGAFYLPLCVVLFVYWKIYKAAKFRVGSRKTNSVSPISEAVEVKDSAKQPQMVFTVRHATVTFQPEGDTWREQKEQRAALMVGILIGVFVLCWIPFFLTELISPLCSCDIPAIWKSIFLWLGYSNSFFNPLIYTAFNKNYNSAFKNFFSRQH
# Outline: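 Cell-free radioligand displacement binding on HEK293-derived membrane protein, 1 h incubation, filter-based scintillation counting. Primary screen in duplicate at 25 uM, actives followed in concentration series; loss of signal fitted versus DMSO.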
# [4] = molecular target: human Serotonin, 5-Hydroxytryptamine Receptor 7 (5HT7), HTR7 (gene 3363) (UniProt P34969); assay: NVS_GPCR_h5HT7: NovaScreen (NVS) G Protein-Coupled Receptor Assay for human Serotonin, 5-Hydroxytryptamine Receptor 7 (5HT7) (AID 2283255);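 further: hits reduce specific radioligand binding relative to DMSO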
# Chain of human Serotonin, 5-Hydroxytryptamine Receptor 7 (5HT7), HTR7 (gene 3363) (P34969 whole entry, looked up): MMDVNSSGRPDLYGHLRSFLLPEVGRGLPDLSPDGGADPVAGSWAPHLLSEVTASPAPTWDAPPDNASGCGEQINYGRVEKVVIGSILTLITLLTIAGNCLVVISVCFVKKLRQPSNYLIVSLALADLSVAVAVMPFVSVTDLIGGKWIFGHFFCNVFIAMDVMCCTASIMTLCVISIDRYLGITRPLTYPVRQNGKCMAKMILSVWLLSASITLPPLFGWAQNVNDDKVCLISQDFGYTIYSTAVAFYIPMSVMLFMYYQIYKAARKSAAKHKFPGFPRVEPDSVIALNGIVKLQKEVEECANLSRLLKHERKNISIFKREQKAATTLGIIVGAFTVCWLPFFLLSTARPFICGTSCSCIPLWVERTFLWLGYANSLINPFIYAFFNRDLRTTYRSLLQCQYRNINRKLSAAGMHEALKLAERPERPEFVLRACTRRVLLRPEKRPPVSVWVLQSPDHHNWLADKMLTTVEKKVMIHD
# Outline: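 Radioligand displacement on membranes from CHO cells expressing human 5HT7, 1 h incubation, filter-based scintillation counting. Primary screen used a single 25 uM concentration in duplicate; actives were followed up in concentration series.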
# [5] = molecular target: human Adenosine A1 Receptor (AdoRA1), ADORA1 (gene 134) (UniProt P30542); assay: NVS_GPCR_hAdoRA1: NovaScreen (NVS) G Protein-Coupled Receptor Assay for human Adenosine A1 Receptor (AdoRA1) (AID 2283254)
# Chain of human Adenosine A1 Receptor (AdoRA1), ADORA1 (gene 134) (P30542 whole entry, looked up): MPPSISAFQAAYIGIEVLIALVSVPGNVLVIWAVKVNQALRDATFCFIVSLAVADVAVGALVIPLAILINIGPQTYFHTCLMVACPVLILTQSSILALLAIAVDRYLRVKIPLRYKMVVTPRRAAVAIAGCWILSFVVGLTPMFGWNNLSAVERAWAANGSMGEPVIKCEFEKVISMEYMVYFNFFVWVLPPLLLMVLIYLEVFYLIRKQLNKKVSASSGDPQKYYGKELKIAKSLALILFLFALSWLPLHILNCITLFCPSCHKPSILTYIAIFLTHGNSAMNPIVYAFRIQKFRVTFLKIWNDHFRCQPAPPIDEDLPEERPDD
# Outline: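 Membranes from human cortical tissue were incubated with radioligand and test chemical for 1 hour, then filtered and counted. Activity was taken as signal loss relative to DMSO, screened at 25 uM in duplicate before concentration-response follow-up.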
# [6] = molecular target: guinea pig Leukotriene D4 Receptor (LTD4), CYSLTR1 (gene 100135514) (UniProt Q2NNR5); assay: NVS_GPCR_gLTD4: NovaScreen (NVS) G Protein-Coupled Receptor Assay for guinea pig Leukotriene D4 Receptor (LTD4) (AID 2283248)
# Chain of guinea pig Leukotriene D4 Receptor (LTD4), CYSLTR1 (gene 100135514) (Q2NNR5 whole entry, looked up): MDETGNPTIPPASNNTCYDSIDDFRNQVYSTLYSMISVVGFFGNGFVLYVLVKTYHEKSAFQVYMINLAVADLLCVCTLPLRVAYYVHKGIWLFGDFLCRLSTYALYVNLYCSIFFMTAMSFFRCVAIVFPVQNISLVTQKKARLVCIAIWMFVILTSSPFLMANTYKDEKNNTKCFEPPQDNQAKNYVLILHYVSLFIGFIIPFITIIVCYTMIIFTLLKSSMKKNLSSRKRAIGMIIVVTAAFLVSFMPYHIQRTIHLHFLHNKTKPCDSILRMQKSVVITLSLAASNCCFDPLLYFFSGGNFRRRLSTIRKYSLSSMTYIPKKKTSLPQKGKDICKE
# Outline: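 Radioligand displacement on guinea pig lung membranes, 1 h incubation, filtration and scintillation counting; DMSO as negative control. Duplicate 25 uM primary screen, then singleton concentration-response up to 50 uM.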
# [7] = test system: guinea pig Muscarinic, Peripheral (Mperiperal) Receptor, Non-selective Binding, gene 100379235; assay: NVS_GPCR_gMPeripheral_NonSelective: NovaScreen (NVS) G Protein-Coupled Receptor Assay for guinea pig Muscarinic, Peripheral (Mperiperal) Receptor, Non-selective Binding (AID 2283250)
# Outline: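 Guinea pig bladder membranes, radioligand binding read 1 h after dosing by filter scintillation counting; loss of signal vs DMSO. Primary duplicate screen at 25 uM, then concentration-response up to 50 uM.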
structure (smiles),measurement,setting,value
NCCO,outcome,[1],inactive
COCCOC[C@H](CC1(C(=O)NC2CCC(C(=O)O)CC2)CCCC1)C(=O)Oc1ccc2c(c1)CCC2 (stereo not given in full),outcome,[2],inactive
Nc1nc(N)c2nc(CNc3ccc(C(=O)N[C@@H](CCC(=O)O)C(=O)O)cc3)cnc2n1,AC50,[3],6.28 µM (active)
COc1cc(S(=O)(=O)O)c(C)cc1N=Nc1c(O)ccc2cc(S(=O)(=O)O)ccc12,outcome,[2],inactive
same,AC50,[4],14.8 µM (active)
CCc1c(C(=O)NN2CCCCC2)nn(-c2ccc(Cl)cc2Cl)c1-c1ccc(Br)cc1,AC50,[2],9.97 µM (active)
O=C(N[C@@H](Cc1ccccc1)[C@@H](O)C(=O)N1C[C@@H](O)[C@@H](O)C1)c1cc2cc(Cl)ccc2[nH]1,AC50,[5],16 µM (active)
CCCCCCCC=O,AC50,[6],0.613 µM (active)
Cc1nc(-c2ccc3c(c2)CCN(CCC2CCC(NC(=O)/C=C/c4ccc(F)cc4)CC2)CC3)no1 (stereo not given),AC50,[7],0.483 µM (active)
same,AC50,[2],0.262 µM (active)
COc1cc(-c2nc(NC(=O)c3cc4cc(C)cc(C)c4n3CC(=O)O)sc2CCC2CCCCC2)c(OC)cc1Cl,outcome,[6],inactive
same,outcome,[3],inactive
COc1ccc2c(c1)c(CC(=O)O)c(C)n2C(=O)c1ccc(Cl)cc1,outcome,[7],inactive
COc1ccc(S(=O)(=O)N2C(=O)[C@@](c3ccccc3OC)(N3C[C@H](O)C[C@H]3C(=O)N(C)C)c3cc(Cl)ccc32)c(OC)c1,AC50,[7],13.8 µM (active)
Nc1ccc2c(c1)C(=O)c1ccccc1C2=O,AC50,[5],6.52 µM (active)
